# Laboratory results reported in PMC7862700, “An all-to-all approach to the identification of sequence-specific readers for epigenetic DNA modifications on cytosine”.
# How the values were obtained:
# Assay in all cases: DAPPL (digital affinity profiling via proximity ligation, sequencing); 10 mM Tris-HCl pH 7.5, 50 mM NaCl, 1 mM DTT, 4% glycerol, room temperature, 30 min; GST-TFs on glutathione beads, 16-mer random dsDNA library, 0.1% formaldehyde crosslink after washing; high values mean tight binding
# [1] = biological target: T1, FLI1 (Homo sapiens, UniProt Q01543 1-452); details: protein: recombinant; tags: N-terminal GST; dsDNA, one strand shown
# T1 sequence: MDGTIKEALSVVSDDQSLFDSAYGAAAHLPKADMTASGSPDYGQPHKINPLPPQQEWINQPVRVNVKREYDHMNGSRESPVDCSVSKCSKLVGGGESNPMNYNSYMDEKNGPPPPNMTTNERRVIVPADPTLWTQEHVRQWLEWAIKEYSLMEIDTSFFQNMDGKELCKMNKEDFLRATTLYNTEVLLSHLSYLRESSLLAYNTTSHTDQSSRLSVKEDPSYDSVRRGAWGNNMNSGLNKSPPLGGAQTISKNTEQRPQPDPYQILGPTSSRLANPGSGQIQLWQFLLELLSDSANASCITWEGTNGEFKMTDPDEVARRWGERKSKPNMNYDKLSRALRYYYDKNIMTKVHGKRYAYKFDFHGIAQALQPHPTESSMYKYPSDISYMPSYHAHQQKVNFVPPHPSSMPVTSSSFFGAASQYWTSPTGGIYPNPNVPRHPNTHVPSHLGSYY
# Outline: (§1)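 A tag-only sample was pooled with DNA-barcoded human transcription factors that had been expressed in yeast as GST fusions and captured on glutathione beads. The pools were incubated for 30 min at room temperature with 200 nmole of a random double-stranded 16-mer DNA library in Tris/NaCl/DTT/glycerol buffer, then washed, crosslinked with 0.1% formaldehyde, proximity-ligated (BsaI/T4 ligase, 1 h, 37 °C), PCR-amplified and sequenced on an Illumina NextSeq500. Binding signal is each hexamer's read frequency for a factor divided by its frequency for the tag-only sample.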
# [2] = biological target: T2, ELK1 (Homo sapiens, UniProt P19419 1-428); details: protein: recombinant; tags: N-terminal GST; dsDNA, one strand shown
# T2 sequence: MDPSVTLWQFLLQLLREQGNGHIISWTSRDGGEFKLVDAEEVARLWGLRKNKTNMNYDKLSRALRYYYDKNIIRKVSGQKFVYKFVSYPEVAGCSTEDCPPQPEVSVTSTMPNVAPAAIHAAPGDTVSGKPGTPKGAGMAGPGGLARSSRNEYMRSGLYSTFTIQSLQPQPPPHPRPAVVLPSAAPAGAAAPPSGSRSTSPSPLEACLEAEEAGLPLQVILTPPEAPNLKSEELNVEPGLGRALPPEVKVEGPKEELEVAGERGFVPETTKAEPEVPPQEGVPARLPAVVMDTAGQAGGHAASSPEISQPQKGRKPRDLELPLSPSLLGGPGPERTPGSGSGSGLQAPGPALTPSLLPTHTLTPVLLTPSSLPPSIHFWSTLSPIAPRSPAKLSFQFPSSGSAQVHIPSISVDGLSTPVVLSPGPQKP
# Outline: as §1
# [3] = biological target: T3, GABPA (Homo sapiens, UniProt Q06546 1-454); details: protein: recombinant; tags: N-terminal GST; dsDNA, one strand shown
# T3 sequence: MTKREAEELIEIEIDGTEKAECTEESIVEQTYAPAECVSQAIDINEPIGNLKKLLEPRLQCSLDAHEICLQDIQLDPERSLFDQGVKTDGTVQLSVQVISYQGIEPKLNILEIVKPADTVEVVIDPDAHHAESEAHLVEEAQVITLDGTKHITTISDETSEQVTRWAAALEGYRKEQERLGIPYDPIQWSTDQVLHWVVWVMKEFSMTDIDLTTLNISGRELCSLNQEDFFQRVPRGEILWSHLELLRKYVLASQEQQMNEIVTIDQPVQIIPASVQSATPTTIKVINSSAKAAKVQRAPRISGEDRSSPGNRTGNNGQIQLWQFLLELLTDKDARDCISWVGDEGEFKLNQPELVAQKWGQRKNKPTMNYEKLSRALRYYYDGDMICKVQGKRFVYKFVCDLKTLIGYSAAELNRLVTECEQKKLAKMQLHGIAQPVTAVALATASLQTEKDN
# Outline: as §1
# [4] = biological target: T4, ERG (Homo sapiens, UniProt P11308 1-479); details: protein: recombinant; tags: N-terminal GST; dsDNA, one strand shown
# T4 sequence: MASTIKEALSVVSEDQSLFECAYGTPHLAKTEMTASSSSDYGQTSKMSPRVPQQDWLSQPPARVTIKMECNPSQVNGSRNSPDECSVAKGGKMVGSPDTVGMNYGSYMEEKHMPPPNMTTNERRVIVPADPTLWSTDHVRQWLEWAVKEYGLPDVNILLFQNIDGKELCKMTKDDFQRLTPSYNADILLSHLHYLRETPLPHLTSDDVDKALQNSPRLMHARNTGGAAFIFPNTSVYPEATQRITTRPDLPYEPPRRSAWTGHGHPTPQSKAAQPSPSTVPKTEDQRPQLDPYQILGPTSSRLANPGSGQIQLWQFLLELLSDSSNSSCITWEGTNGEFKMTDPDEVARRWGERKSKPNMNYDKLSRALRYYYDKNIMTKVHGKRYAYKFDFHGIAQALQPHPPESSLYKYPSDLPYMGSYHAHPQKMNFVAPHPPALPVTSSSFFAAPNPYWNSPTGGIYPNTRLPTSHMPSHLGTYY
# Outline: as §1
# [5] = biological target: ELF1 (Homo sapiens, UniProt P32519 1-619); details: protein: recombinant; tags: N-terminal GST; dsDNA, one strand shown
# Outline: as §1
# [6] = biological target: T5, EHF (Homo sapiens, UniProt Q9NZC4 1-300); details: protein: recombinant; tags: N-terminal GST; dsDNA, one strand shown
# T5 sequence: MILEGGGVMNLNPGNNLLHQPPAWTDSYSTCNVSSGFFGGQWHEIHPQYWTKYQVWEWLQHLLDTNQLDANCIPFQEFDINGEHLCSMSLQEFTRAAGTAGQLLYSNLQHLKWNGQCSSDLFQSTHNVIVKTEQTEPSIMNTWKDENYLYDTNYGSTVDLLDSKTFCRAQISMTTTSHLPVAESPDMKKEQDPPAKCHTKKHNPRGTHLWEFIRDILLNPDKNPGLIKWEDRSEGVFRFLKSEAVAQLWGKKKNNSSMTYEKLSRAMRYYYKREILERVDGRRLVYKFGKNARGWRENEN
# Outline: as §1
# [7] = biological target: SPI1 (Homo sapiens, UniProt P17947 1-270); details: protein: recombinant; tags: N-terminal GST; dsDNA, one strand shown
# Outline: as §1
# [8] = biological target: SPIB (Homo sapiens, UniProt Q01892 1-262); details: protein: recombinant; tags: N-terminal GST; dsDNA, one strand shown
# Outline: as §1
# [9] = biological target: T6, ELK3 (Homo sapiens, UniProt P41970 1-407); details: protein: recombinant; tags: N-terminal GST; dsDNA, one strand shown
# T6 sequence: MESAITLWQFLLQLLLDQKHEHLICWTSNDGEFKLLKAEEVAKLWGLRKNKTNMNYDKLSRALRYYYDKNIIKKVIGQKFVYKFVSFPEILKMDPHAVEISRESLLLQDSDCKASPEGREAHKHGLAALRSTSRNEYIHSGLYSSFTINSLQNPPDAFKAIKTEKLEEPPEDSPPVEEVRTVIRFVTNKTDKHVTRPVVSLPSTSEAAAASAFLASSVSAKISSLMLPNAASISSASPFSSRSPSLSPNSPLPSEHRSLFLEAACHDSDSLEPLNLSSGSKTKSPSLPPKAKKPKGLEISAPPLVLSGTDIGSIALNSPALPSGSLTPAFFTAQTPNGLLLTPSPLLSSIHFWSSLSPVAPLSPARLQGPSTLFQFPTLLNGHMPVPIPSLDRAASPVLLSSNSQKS
# Outline: as §1
# [10] = biological target: T7, FEV (Homo sapiens, UniProt Q99581 1-238); details: protein: recombinant; tags: N-terminal GST; dsDNA, one strand shown
# T7 sequence: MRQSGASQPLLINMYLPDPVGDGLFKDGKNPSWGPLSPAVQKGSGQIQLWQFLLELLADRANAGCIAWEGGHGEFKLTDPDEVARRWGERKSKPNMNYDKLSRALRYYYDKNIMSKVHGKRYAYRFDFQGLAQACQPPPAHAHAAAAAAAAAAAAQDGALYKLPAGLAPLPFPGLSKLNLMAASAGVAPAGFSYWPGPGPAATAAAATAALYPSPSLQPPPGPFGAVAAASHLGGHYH
# Outline: as §1
# [11] = biological target: ETV5 (Homo sapiens, UniProt P41161 1-510); details: protein: recombinant; tags: N-terminal GST; dsDNA, one strand shown
# Outline: as §1
# [12] = biological target: HSF1 (Homo sapiens, UniProt Q00613 1-529); details: protein: recombinant; tags: N-terminal GST; chain copies: 3; dsDNA, one strand shown
# Outline: as §1
# [13] = biological target: T8, SPIC (Homo sapiens, UniProt Q8N5J4 1-248); details: protein: recombinant; tags: N-terminal GST; dsDNA, one strand shown
# T8 sequence: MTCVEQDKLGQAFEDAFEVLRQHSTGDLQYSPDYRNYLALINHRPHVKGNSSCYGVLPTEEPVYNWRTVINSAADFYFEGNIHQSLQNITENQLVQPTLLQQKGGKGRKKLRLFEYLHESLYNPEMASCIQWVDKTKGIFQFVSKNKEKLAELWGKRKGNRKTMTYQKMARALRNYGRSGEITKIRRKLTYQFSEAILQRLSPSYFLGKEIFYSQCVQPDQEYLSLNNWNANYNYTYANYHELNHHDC
# Outline: as §1
# [14] = biological target: ELF4 (Homo sapiens, UniProt Q99607 1-663); details: protein: recombinant; tags: N-terminal GST; dsDNA, one strand shown
# Outline: as §1
# [15] = biological target: T9, ELK4 (Homo sapiens, UniProt P28324-2 1-405); details: protein: recombinant; tags: N-terminal GST; dsDNA, one strand shown
# T9 sequence: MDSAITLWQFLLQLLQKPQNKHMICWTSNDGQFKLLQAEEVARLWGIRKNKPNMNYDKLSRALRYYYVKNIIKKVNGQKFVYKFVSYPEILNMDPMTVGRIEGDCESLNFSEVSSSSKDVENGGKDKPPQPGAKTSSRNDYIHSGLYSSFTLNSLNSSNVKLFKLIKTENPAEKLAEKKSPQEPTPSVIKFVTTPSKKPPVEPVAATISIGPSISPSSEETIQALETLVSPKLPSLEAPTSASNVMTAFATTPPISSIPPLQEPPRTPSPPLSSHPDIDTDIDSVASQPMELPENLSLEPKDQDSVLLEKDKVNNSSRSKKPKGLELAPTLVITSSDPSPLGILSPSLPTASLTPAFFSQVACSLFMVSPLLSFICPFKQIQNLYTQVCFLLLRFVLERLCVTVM
# Outline: as §1
# [16] = biological target: T10, ETV2 (Homo sapiens, UniProt O00321 1-342); details: protein: recombinant; tags: N-terminal GST; dsDNA, one strand shown
# T10 sequence: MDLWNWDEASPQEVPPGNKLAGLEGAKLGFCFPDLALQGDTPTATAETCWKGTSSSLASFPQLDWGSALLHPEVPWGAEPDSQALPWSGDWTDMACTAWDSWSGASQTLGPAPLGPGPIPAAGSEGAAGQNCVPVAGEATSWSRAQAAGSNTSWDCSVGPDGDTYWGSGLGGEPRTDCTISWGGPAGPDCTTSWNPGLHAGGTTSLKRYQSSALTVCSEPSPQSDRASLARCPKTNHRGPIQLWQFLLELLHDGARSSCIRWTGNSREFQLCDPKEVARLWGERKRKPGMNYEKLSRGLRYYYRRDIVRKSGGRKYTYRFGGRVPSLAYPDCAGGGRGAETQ
# Outline: as §1
# [17] = biological target: T11, ELF3 (Homo sapiens, UniProt P78545 1-371); details: protein: recombinant; tags: N-terminal GST; dsDNA, one strand shown
# T11 sequence: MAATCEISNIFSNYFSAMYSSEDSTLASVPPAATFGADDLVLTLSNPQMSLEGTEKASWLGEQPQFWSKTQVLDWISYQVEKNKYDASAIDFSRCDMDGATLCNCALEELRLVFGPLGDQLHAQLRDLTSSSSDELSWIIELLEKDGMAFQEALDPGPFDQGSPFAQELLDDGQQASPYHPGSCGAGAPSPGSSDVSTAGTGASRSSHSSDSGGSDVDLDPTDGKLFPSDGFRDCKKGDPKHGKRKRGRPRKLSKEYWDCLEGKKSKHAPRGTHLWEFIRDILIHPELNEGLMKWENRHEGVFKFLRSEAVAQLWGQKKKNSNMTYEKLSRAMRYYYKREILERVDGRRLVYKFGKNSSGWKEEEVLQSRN
# Outline: as §1
# [18] = biological target: CRX (Homo sapiens, UniProt O43186 1-299); details: protein: recombinant; tags: N-terminal GST; dsDNA, one strand shown
# Outline: as §1
# [19] = biological target: ETV1 (Homo sapiens, UniProt P50549 1-477); details: protein: recombinant; tags: N-terminal GST; dsDNA, one strand shown
# Outline: as §1
# Sequence of ELF4 (Q99607 whole entry): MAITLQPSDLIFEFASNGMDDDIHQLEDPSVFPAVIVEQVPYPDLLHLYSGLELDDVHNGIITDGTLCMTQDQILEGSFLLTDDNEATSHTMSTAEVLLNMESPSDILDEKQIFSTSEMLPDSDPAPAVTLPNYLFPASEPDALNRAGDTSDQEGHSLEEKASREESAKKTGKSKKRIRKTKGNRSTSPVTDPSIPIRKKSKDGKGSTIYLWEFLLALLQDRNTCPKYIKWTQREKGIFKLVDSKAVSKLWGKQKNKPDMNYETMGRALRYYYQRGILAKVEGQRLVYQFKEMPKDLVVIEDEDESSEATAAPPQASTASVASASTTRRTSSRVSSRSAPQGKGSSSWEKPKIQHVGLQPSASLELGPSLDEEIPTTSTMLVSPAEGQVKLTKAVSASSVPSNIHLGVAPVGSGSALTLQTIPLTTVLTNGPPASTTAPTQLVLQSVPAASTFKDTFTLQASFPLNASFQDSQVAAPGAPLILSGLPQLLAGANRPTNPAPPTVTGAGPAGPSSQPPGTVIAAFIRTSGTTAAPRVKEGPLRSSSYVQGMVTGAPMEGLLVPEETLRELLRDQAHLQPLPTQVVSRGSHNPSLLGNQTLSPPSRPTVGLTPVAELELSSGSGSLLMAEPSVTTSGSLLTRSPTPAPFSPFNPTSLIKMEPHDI
# Sequence of ELF1 (P32519 whole entry): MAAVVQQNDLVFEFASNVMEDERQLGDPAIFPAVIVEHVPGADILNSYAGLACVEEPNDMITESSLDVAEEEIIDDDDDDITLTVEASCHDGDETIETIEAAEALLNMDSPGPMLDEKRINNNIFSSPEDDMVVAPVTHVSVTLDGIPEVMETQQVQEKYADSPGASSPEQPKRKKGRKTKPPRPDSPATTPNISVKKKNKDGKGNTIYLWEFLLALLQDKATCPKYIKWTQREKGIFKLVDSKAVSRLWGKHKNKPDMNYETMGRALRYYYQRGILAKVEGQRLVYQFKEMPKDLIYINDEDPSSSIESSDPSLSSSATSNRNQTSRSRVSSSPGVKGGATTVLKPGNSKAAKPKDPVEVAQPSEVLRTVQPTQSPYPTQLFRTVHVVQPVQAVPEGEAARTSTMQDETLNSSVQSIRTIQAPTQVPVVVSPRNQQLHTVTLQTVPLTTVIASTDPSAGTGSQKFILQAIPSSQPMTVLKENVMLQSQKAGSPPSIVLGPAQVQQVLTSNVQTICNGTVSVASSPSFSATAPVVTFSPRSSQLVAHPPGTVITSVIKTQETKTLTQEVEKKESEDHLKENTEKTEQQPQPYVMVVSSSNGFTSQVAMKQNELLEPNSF
# Sequence of HSF1 (Q00613 whole entry): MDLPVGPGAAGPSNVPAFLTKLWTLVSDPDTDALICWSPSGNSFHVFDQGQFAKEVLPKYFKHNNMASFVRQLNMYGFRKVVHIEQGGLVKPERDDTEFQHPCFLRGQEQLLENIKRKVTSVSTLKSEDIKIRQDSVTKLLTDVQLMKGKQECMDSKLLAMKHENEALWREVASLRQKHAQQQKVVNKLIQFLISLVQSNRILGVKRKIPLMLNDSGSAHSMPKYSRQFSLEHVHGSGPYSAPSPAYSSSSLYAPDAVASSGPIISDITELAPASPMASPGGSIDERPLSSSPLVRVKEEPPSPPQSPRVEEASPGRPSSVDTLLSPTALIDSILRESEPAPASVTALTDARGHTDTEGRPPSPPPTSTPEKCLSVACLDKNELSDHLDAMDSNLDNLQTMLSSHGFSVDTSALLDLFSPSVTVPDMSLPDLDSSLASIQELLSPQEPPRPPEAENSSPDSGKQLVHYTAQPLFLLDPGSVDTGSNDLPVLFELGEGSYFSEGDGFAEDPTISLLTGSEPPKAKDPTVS
# Sequence of ETV1 (P50549 whole entry): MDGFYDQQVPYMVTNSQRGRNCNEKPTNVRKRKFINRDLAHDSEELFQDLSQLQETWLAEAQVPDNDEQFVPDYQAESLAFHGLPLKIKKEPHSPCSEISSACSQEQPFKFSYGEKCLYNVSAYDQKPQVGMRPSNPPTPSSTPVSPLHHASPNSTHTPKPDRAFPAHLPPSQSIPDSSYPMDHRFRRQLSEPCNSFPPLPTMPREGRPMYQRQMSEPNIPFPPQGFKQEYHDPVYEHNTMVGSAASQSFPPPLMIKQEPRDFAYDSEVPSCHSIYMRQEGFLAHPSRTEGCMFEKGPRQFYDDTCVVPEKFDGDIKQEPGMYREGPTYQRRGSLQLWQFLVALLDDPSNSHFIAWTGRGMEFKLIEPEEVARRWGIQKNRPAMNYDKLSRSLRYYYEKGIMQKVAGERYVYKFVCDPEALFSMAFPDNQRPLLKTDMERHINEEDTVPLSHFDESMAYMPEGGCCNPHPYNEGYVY
# Sequence of CRX (O43186 whole entry): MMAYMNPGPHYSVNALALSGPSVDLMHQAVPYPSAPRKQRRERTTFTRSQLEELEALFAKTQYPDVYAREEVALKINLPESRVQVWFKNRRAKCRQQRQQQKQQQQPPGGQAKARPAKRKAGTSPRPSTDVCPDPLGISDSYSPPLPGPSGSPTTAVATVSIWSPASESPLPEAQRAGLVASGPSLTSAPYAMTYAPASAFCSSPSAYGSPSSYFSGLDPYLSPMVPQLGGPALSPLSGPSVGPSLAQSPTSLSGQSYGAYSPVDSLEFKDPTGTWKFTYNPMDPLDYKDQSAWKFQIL
# Sequence of SPIB (Q01892 whole entry): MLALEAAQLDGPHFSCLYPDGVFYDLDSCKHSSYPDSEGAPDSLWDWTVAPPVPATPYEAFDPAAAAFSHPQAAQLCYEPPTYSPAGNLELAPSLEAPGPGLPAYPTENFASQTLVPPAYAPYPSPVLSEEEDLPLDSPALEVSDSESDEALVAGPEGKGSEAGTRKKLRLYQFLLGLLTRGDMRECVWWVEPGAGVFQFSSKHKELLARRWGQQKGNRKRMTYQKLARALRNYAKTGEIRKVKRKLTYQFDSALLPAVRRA
# Sequence of ETV5 (P41161 whole entry): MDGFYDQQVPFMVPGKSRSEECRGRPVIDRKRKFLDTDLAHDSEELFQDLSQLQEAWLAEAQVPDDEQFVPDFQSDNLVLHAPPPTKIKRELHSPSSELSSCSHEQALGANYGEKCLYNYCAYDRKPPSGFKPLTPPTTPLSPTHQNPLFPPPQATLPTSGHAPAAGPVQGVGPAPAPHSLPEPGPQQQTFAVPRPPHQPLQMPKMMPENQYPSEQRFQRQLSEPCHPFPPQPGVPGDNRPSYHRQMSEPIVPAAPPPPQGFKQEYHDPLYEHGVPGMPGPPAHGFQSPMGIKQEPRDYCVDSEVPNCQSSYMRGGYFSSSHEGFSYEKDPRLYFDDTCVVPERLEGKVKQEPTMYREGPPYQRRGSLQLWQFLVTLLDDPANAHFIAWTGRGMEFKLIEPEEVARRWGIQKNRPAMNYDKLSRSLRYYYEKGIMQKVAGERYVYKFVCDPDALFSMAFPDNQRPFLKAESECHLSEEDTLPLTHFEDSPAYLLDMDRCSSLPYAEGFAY
sequence,measurement,setting,value
ATGATT,binding signal,[1],"1.22 fold enrichment (6-mer frequency, TF over GST control)"
same,binding signal,[2],"1.25 fold enrichment (6-mer frequency, TF over GST control)"
same,binding signal,[3],"1.37 fold enrichment (6-mer frequency, TF over GST control)"
same,binding signal,[4],"1.21 fold enrichment (6-mer frequency, TF over GST control)"
same,binding signal,[5],"1.21 fold enrichment (6-mer frequency, TF over GST control)"
same,binding signal,[6],"1.22 fold enrichment (6-mer frequency, TF over GST control)"
same,binding signal,[7],"1.17 fold enrichment (6-mer frequency, TF over GST control)"
same,binding signal,[8],"1.22 fold enrichment (6-mer frequency, TF over GST control)"
same,binding signal,[9],"1.09 fold enrichment (6-mer frequency, TF over GST control)"
same,binding signal,[10],"1.15 fold enrichment (6-mer frequency, TF over GST control)"
same,binding signal,[11],"1.18 fold enrichment (6-mer frequency, TF over GST control)"
same,binding signal,[12],"1.33 fold enrichment (6-mer frequency, TF over GST control)"
same,binding signal,[13],"1.17 fold enrichment (6-mer frequency, TF over GST control)"
same,binding signal,[14],"1.12 fold enrichment (6-mer frequency, TF over GST control)"
same,binding signal,[15],"1.21 fold enrichment (6-mer frequency, TF over GST control)"
same,binding signal,[16],"1.26 fold enrichment (6-mer frequency, TF over GST control)"
same,binding signal,[17],"1.12 fold enrichment (6-mer frequency, TF over GST control)"
same,binding signal,[18],"1.58 fold enrichment (6-mer frequency, TF over GST control)"
same,binding signal,[19],"1.19 fold enrichment (6-mer frequency, TF over GST control)"
